Data on ten molecules can be found in PubChem BioAssay (EPA / NIEHS).

By AC50 is commonly meant the midpoint of the concentration-response curve, whichever way the signal moves.

Each structure is given as a SMILES string. Inconclusive results are not listed. The source made the active and inactive calls. The calls were made as follows: active = hit-call score of the fitted dose curve at least 0.9, where 1 is the maximum; inconclusive = response in the unintended direction; inactive = score below 0.9.

Chain of human Janus Kinase 2 (Jak2), JAK2 (gene 3717) (O60674 whole entry, looked up): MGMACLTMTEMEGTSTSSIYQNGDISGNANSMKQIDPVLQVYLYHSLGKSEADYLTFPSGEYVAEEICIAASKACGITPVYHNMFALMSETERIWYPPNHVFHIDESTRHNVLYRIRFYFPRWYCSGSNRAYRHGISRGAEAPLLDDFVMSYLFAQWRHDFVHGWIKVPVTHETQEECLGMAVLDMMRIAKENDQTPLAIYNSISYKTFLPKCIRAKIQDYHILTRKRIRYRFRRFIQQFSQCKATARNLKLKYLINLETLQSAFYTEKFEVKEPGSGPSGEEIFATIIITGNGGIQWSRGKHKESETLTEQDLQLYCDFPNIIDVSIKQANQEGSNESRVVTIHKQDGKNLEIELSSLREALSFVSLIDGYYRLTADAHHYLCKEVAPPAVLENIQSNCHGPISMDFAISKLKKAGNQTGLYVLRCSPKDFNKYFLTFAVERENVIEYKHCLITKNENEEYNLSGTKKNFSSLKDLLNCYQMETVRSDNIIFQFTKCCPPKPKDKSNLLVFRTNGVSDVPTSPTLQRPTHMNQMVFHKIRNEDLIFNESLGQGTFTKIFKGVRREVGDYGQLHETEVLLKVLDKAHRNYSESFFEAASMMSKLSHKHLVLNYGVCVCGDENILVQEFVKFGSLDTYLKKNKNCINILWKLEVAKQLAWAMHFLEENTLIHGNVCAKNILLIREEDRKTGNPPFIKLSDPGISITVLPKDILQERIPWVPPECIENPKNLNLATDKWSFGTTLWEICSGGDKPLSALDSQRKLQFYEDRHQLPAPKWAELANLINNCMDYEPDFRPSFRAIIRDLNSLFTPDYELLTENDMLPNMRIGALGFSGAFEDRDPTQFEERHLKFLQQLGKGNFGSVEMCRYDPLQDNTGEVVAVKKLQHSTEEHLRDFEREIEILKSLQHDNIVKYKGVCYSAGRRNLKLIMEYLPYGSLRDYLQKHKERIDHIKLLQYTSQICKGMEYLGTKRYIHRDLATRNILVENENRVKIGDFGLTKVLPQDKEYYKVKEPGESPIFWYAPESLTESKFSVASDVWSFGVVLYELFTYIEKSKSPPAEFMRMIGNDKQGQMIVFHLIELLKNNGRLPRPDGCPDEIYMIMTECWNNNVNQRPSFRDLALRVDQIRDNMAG
Chain of human MAP Kinase-Activated Protein Kinase 2 (MAPKAPK2), MAPKAPK2 (gene 9261) (P49137 whole entry, looked up): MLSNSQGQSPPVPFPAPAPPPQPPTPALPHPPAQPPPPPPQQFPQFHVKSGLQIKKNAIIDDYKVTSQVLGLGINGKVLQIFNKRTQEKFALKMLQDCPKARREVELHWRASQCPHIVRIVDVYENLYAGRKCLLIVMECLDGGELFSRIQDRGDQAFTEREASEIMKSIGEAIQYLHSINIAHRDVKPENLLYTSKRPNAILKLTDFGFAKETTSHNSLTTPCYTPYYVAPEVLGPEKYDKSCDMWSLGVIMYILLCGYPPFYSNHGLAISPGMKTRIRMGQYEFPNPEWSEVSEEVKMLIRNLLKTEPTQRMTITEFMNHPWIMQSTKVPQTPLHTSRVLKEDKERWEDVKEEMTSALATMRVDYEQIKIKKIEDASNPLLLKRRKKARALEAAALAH

One assay concerns the target human Janus Kinase 2 (Jak2), JAK2 (gene 3717) (UniProt O60674). Nature of the assay: NVS_ENZ_hJak2: NovaScreen (NVS) Enzymatic Assay for human Janus Kinase 2 (Jak2) (AID 2283169). Here is the method:
NVS_ENZ_hJak2 is a biochemical, single-readout assay that uses extracted gene-proteins in a cell-free assay. Measurements were taken 1 hour after chemical dosing in a 384-well plate.NVS_ENZ_hJak2 is one of one assay component(s) measured or calculated from the NVS_ENZ_hJak2 assay. It is designed to make measurements of enzyme activity, a form of enzyme reporter, as detected with fluorescence intensity signals by Fluorescence and electrophoretic mobility shift technology.Data from the assay component NVS_ENZ_hJak2 was analyzed into 1 assay endpoint. This assay endpoint, NVS_ENZ_hJak2, was analyzed in the positive analysis fitting direction relative to DMSO as the negative control and baseline of activity. Using a type of enzyme reporter, loss-of-signal activity can be used to understand changes in the enzymatic activity as they relate to the gene JAK2. Furthermore, this assay endpoint can be referred to as a primary readout, because this assay has produced multiple assay endpoints where this one serves a enzymatic activity function. To generalize the intended target to other relatable targets, this assay endpoint is annotated to the kinase intended target family, where the subfamily is non-receptor tyrosine kinase.
Binding assays used specific radioligands (tritiated, iodinated) with non-radioactive competitive displacement ligands in agonist or antagonist protocols (as indicated) and various reference compounds and inhibitors to titrate specific binding to receptors and transporters. Most enzyme assays (CYPs, kinases, phosphatases, proteases, HDACs) used recombinant protein and specific substrates (fluorescence mostly, some colorimetric and radioactive) and inhibitors, followed by a biochemical separation of substrate and product. All assays for the biochemical HTS were initially run in duplicate at a single concentration (10 uM for CYP450 assays and 25 uM for all others). Assay-chemical combinations meeting a pre-defined threshold (e.g., 30% inhibition and other criteria defined below) were then run in singleton concentration-response format with maximum concentration of 20 uM for CYPs and 50 uM for all others. Each assay was run with positive and negative controls, and concurrent controls on every plate. The follow-up (secondary) screen tested active chemical-pairs in concentration series, as well as a few additional assays not tested in the primary screen, some selected negative inactives, and several cases re-run in the concentration series for confirmatory purposes.
Turning to `CCOC(=O)C(C)(C)Oc1ccc(Cl)cc1`, the result was inactive.

Regarding `Cc1oc(-c2ccccc2)nc1CCOc1cccc2c1ccn2CCC(=O)O`, the result was inactive.

In the case of `Nc1nc(N)c2nc(CNc3ccc(C(=O)N[C@@H](CCC(=O)O)C(=O)O)cc3)cnc2n1`, the AC50 was 21.9 µM (active).

For the molecule `CCCCCCCCCCCCCCCCCC(=O)O`, the molecule was called inactive.

As to `Cc1nc(-c2ccc3c(c2)CCN(CCC2CCC(NC(=O)/C=C/c4ccc(F)cc4)CC2)CC3)no1` (stereo not given), the AC50 is 17.1 µM (active).

In the case of `CC1=C(/C=C/C(C)=C/C=C/C(C)=C/CO)C(C)(C)CCC1`, the call was inactive.

Take `CCCCCCCCCCCCCCCC`: the result was inactive.

The next assay deals with human MAP Kinase-Activated Protein Kinase 2 (MAPKAPK2), MAPKAPK2 (gene 9261) (UniProt P49137). Nature of the assay: NVS_ENZ_hMAPKAPK2: NovaScreen (NVS) Enzymatic Assay for human MAP Kinase-Activated Protein Kinase 2 (MAPKAPK2) (AID 2283178). The method in brief:
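Chemicals screened in duplicate at 25 uM, then to 50 uM top concentration in concentration-response, against recombinant human MAPKAPK2; substrate conversion read 1 hr post-dosing by fluorescence after electrophoretic mobility-shift separation, loss-of-signal relative to DMSO.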
For `Nc1ccc2c(c1)C(=O)c1ccccc1C2=O`, the AC50 was 16.5 µM (active).

Regarding `CCOC(=O)CCC(=O)OCC`, the molecule was called inactive.

On to `COc1cc(-c2nc(NC(=O)c3cc4cc(C)cc(C)c4n3CC(=O)O)sc2CCC2CCCCC2)c(OC)cc1Cl`, for which the half-maximal activity concentration (AC50) was 6.49 µM (active).
